Source: PubChem BioAssay AID1159580 (chemical genetic matrix, 2015)
In all, about 5,500 compounds went through this assay and about 2,000 (36%) were called active. Roughly 18% stayed inconclusive and do not appear here. Rule as the data show it: active = normalized growth mostly below about 0.91 (no sharp cut-off); inconclusive = no clear call, values can overlap the other calls; inactive = mostly above about 0.92. The list shows a part of the results.

Assay: chemical genetic growth profiling, strain panel (AID 1159580);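 also: tested at 20 µM; growth read once vehicle control cultures reached saturation at 30 °C; 1 = growth at the plate median or of vehicle wells; lower values mean less growth of the strain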
Conditions: growth OD

Measured: normalized growth

CC(=O)O[C@H]1CC[C@]2(C)C3CC[C@@]4(C)C(CC5O[C@@]6(CCC(C)CO6)[C@@H](C)C54)C3CC[C@@H]2C1 (stereo partly specified)
inactive: S. cerevisiae deletion strains, locus YJR066W, strain TOR1, stronger effect = lower value 0.946 | S. cerevisiae deletion strains, locus YJR075W, strain HOC1, stronger effect = lower value 0.982 | S. cerevisiae deletion strains, locus YKL009W, strain mrt4, stronger effect = lower value 1.04 | S. cerevisiae deletion strains, locus YKL068W, stronger effect = lower value 1 | S. cerevisiae deletion strains, locus YKL160W, strain elf1, stronger effect = lower value 1.01 | S. cerevisiae deletion strains, locus YKL190W, strain CNB1, stronger effect = lower value 1 | S. cerevisiae deletion strains, locus YKR001C, strain vps1, stronger effect = lower value 0.998 | S. cerevisiae deletion strains, locus YKR026C, strain gcn3, stronger effect = lower value 1.02 | S. cerevisiae deletion strains, locus YKR091W, strain srl3, stronger effect = lower value 1.02 | S. cerevisiae deletion strains, locus YLL001W, strain dnm1, stronger effect = lower value 1.01 | S. cerevisiae deletion strains, locus YLL026W, stronger effect = lower value 1.02 | S. cerevisiae deletion strains, locus YLL041C, strain sdh2, stronger effect = lower value 1.02 | S. cerevisiae deletion strains, locus YLR027C, strain aat2, stronger effect = lower value 1 | S. cerevisiae deletion strains, locus YLR039C, strain RIC1, stronger effect = lower value 0.992 | S. cerevisiae deletion strains, locus YLR058C, strain SHM2, stronger effect = lower value 0.993 | S. cerevisiae deletion strains, locus YLR102C, strain apc9, stronger effect = lower value 0.991 | S. cerevisiae deletion strains, locus YLR113W, strain HOG1, stronger effect = lower value 0.963 | S. cerevisiae deletion strains, locus YLR221C, strain rsa3, stronger effect = lower value 1.03 | S. cerevisiae deletion strains, locus YLR258W, strain gsy2, stronger effect = lower value 1.01 | S. cerevisiae deletion strains, locus YLR262C, strain YPT6 (second series), stronger effect = lower value 1.01 | S. cerevisiae deletion strains, locus YLR268W, strain sec22, stronger effect = lower value 0.998 | S. cerevisiae deletion strains, locus YLR320W, strain mms22, stronger effect = lower value 1.03 | S. cerevisiae deletion strains, locus YLR330W, strain CHS5, stronger effect = lower value 0.984 | S. cerevisiae deletion strains, locus YLR342W, strain FKS1 (second series), stronger effect = lower value 1.01 | S. cerevisiae deletion strains, locus YLR342W, strain FKS1, stronger effect = lower value 1.03 | S. cerevisiae deletion strains, locus YLR357W, strain rsc2, stronger effect = lower value 1.01 | S. cerevisiae deletion strains, locus YLR370C, strain arc18, stronger effect = lower value 1.02 | S. cerevisiae deletion strains, locus YLR371W, strain rom2, stronger effect = lower value 0.99 | S. cerevisiae deletion strains, locus YLR384C, strain iki3, stronger effect = lower value 0.99 | S. cerevisiae deletion strains, locus YLR418C, strain cdc73, stronger effect = lower value 0.947 | S. cerevisiae deletion strains, locus YML016C, strain PPZ1, stronger effect = lower value 0.992 | S. cerevisiae deletion strains, locus YML032C, strain rad52, stronger effect = lower value 0.977 | S. cerevisiae deletion strains, locus YML120C, strain ndi1, stronger effect = lower value 1.03 | S. cerevisiae deletion strains, locus YML124C, strain tub3, stronger effect = lower value 0.979 | S. cerevisiae deletion strains, locus YMR058W, strain fet3, stronger effect = lower value 1.01 | S. cerevisiae deletion strains, locus YMR078C, strain ctf18, stronger effect = lower value 1 | S. cerevisiae deletion strains, locus YMR125W, strain sto1, stronger effect = lower value 1.03 | S. cerevisiae deletion strains, locus YMR129W, stronger effect = lower value 1 | S. cerevisiae deletion strains, locus YMR205C, strain PFK2, stronger effect = lower value 0.999 | S. cerevisiae deletion strains, locus YMR223W, strain ubp8, stronger effect = lower value 0.984 | S. cerevisiae deletion strains, locus YMR231W, strain pep5, stronger effect = lower value 1.01 | S. cerevisiae deletion strains, locus YMR263W, strain SAP30, stronger effect = lower value 0.996 | S. cerevisiae deletion strains, locus YMR307W, strain GAS1, stronger effect = lower value 1.12 | S. cerevisiae deletion strains, locus YNL067W, strain RPL9B, stronger effect = lower value 0.98 | S. cerevisiae deletion strains, locus YNL071W, strain lat1, stronger effect = lower value 1 | S. cerevisiae deletion strains, locus YNL128W, strain TEP1, stronger effect = lower value 0.998 | S. cerevisiae deletion strains, locus YNL153C, strain GIM3, stronger effect = lower value 0.984 | S. cerevisiae deletion strains, locus YNL183C, strain NPR1, stronger effect = lower value 0.964 | S. cerevisiae deletion strains, locus YNL209W, strain ssb2, stronger effect = lower value 1 | S. cerevisiae deletion strains, locus YNL233W, strain BNI4, stronger effect = lower value 1.02 | S. cerevisiae deletion strains, locus YNL248C, strain rpa49, stronger effect = lower value 1.02 | S. cerevisiae deletion strains, locus YNL250W, strain rad50, stronger effect = lower value 0.975 | S. cerevisiae deletion strains, locus YNL271C, strain bni1, stronger effect = lower value 0.989 | S. cerevisiae deletion strains, locus YNL298W, strain CLA4, stronger effect = lower value 1 | S. cerevisiae deletion strains, locus YNL307C, strain MCK1, stronger effect = lower value 0.996 | S. cerevisiae deletion strains, locus YNL322C, strain KRE1 (second series), stronger effect = lower value 1.03 | S. cerevisiae deletion strains, locus YNR049C, strain mso1, stronger effect = lower value 0.995 | S. cerevisiae deletion strains, locus YNR052C, strain pop2, stronger effect = lower value 0.983 | S. cerevisiae deletion strains, locus YOL012C, strain htz1 0.761 | S. cerevisiae deletion strains, locus YOL147C, strain pex11, stronger effect = lower value 0.986 | S. cerevisiae deletion strains, locus YOR001W, strain rrp6, stronger effect = lower value 1.01 | S. cerevisiae deletion strains, locus YOR061W, strain CKA2, stronger effect = lower value 0.999 | S. cerevisiae deletion strains, locus YOR069W, strain VPS5, stronger effect = lower value 0.983 | S. cerevisiae deletion strains, locus YOR070C, strain gyp1, stronger effect = lower value 1.02 | S. cerevisiae deletion strains, locus YOR080W, strain dia2, stronger effect = lower value 1.01 | S. cerevisiae deletion strains, locus YOR083W, strain WHI5, stronger effect = lower value 1.04 | S. cerevisiae deletion strains, locus YOR106W, strain vam3, stronger effect = lower value 1.02 | S. cerevisiae deletion strains, locus YOR136W, strain idh2, stronger effect = lower value 0.993 | S. cerevisiae deletion strains, locus YOR144C, strain elg1, stronger effect = lower value 0.994 | S. cerevisiae deletion strains, locus YOR184W, strain ser1, stronger effect = lower value 1.03 | S. cerevisiae deletion strains, locus YOR231W, strain MKK1, stronger effect = lower value 0.988 | S. cerevisiae deletion strains, locus YOR265W, strain rbl2, stronger effect = lower value 1.02 | S. cerevisiae deletion strains, locus YOR270C, strain vph1, stronger effect = lower value 1 | S. cerevisiae deletion strains, locus YOR290C, strain snf2, stronger effect = lower value 1.03 | S. cerevisiae deletion strains, locus YOR316C, strain cot1, stronger effect = lower value 0.989 | S. cerevisiae deletion strains, locus YPL051W, strain arl3, stronger effect = lower value 1.02 | S. cerevisiae deletion strains, locus YPL078C, strain atp4, stronger effect = lower value 1.04 | S. cerevisiae deletion strains, locus YPL106C, strain sse1, stronger effect = lower value 0.978 | S. cerevisiae deletion strains, locus YPL240C, strain hsp82, stronger effect = lower value 1 | S. cerevisiae deletion strains, locus YPL256C, strain CLN2, stronger effect = lower value 0.957 | S. cerevisiae deletion strains, locus YPR119W, strain clb2, stronger effect = lower value 0.984 | S. cerevisiae deletion strains, locus YPR141C, strain kar3, stronger effect = lower value 0.98 | S. cerevisiae deletion strains, locus YPR163C, strain tif3, stronger effect = lower value 0.986 | S. cerevisiae deletion strains, locus YPR167C, strain met16, stronger effect = lower value 1 | S. cerevisiae deletion strains, strain wtn01, stronger effect = lower value 1.01 | S. cerevisiae strains, strain wild type, stronger effect = lower value 1.01
